Laboratory results: PubChem BioAssay
Active and inactive are the calls of the source.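 How the source made its calls: active means compounds killing one labelled cell type while sparing the other, by normalised counts and ratio limits, not self-fluorescent; inactive means the rest.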

Test: differential killing of epithelial or mesenchymal cells, primary screen, imaging, PC-3E GFP, TEM4-18 mCherry, co-culture (AID 1345086);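 further: cells exposed to compound for 72 h before imaging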;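 on red/green cell ratio (normalised): normalised mesenchymal count divided by normalised epithelial count so high means epithelial killing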
Details: imaging cell counts, at 1 µM; for red/green cell ratio (normalised): actives lie on both sides, counts scaled to control wells, 1 = unselective
[1] = measured here: epithelial PC-3E GFP cell survival
[2] = measured here: mesenchymal TEM4-18 mCherry cell survival

SMILES	red/green cell ratio (normalised)	normalised cell number [1]	normalised cell number [2]
CC(=O)OC[C@@]1(O)C[C@@]23CCC4c5ccoc5CC[C@]4(C)C2CC[C@@H]1C3 (stereo not given in full)	0.98 (inactive)	0.89	0.88
COc1cc(OC)c2c(O)c(C(C)=O)c(C)cc2c1	1.01 (inactive)	1.08	1.09
COC(=O)C1O[C@H](OCc2ccccc2)[C@@H](OC(=O)c2ccccc2)[C@@H](OC(=O)c2ccccc2)C1O (stereo not given in full)	1.02 (inactive)	1.18	1.2
COC(=O)c1cn(C2CC2)c2c(OC)c(F)c(F)c(N)c2c1=O	1.1 (inactive)	0.97	1.07
COc1c(N2CC[C@@H](CN)C2)c(F)cc2c(=S)c(C(=O)O)cn(C3CC3)c12	1.12 (inactive)	1.08	1.2
COC(=O)C[C@H]1C(C)(C)C(=O)[C@@H]2CC3=C(CC[C@]4(C)C3=CC(=O)O[C@H]4c3ccoc3)C1(C)C2=O	1.11 (inactive)	0.96	1.06
CC(C)(c1ccc(O)cc1)c1ccc(O)cc1	0.93 (inactive)	1.17	1.09
CO[C@@H]1CC(=O)c2cccc3c2C12Oc1ccc(O)c4c1[C@](O3)(O2)C1O[C@@H]1[C@@H]4O (stereo not given in full)	0.98 (inactive)	1	0.98
C[C@@H]1Cc2cccc(O)c2C(=O)O1	1.03 (inactive)	0.83	0.85
CC1(C)CC[C@]2(C(=O)O)CC[C@]3(C)C(=CCC4[C@@]5(C)CC[C@H](O)[C@@](C)(CO)C5CC[C@]43C)C2C1 (stereo not given in full)	0.94 (inactive)	1.05	0.98
CC(C)[C@@H]1CC[C@]2(CO2)[C@@H]2C(=O)OCC(C(=O)O)=C[C@H]21	1.02 (inactive)	1.02	1.05
C=C1[C@@H](C)C2[C@H](Cc3c[nH]c4ccccc34)NC(=O)[C@]23C(=O)/C=C/C(=O)[C@H](OC(C)=O)/C(C)=C/[C@@H](C)C/C=C/[C@H]3[C@@H]1O (stereo not given in full)	1.13 (inactive)	0.94	1.06
O=C1OCC[C@H]1Oc1ccc(Oc2cnc3ccc(Cl)cc3n2)cc1	1.01 (inactive)	1.08	1.09
C=C[C@](C)(O)CC[C@@H]1[C@@]2(C)CCCC(C)(C)[C@@H]2CC[C@]1(C)O	1.05 (inactive)	1.16	1.21
c1ccc(SCC2CCCNC2)cc1 (stereo not given)	0.86 (inactive)	1.24	1.06
CO[C@H]1CC(O[C@@H]2/C(C)=C/C[C@@H]3C[C@@H](C[C@]4(CC[C@H](C)[C@@H](C5CCCCC5)O4)O3)OC(=O)[C@@H]3C=C(C)/C(=N/O)C4OC/C(=C\C=C\[C@@H]2C)[C@]43O)O[C@@H](C)C1O (stereo not given in full)	1.11 (inactive)	1.23	1.36
C[C@H]1C[C@H]2O[C@@H]2/C=C\C=C\C(=O)Cc2c(Cl)c(O)cc(O)c2C(=O)O1	0.97 (inactive)	0.89	0.87
O=C(Cc1ccncc1)c1ccc(F)cc1	1.16 (inactive)	0.82	0.95
C[C@H](O)CCc1ccc(C(=O)O)nc1	0.97 (inactive)	1.16	1.13
C=CC(C)(C)c1[nH]c2ccccc2c1C1=C(OC)C(=O)C(c2c(C(C)(C)C=C)[nH]c3ccccc23)=C(OC)C1=O	0.88 (inactive)	1.23	1.08

SMILES	red/green cell ratio (normalised)	normalised cell number [1]	normalised cell number [2]
COc1cc(O)c2c(=O)c(OC)c(-c3ccc(OC)c(OC)c3)oc2c1	1.03 (inactive)	0.82	0.85
CC1(C)C2CCC1(C)C(O)C2 (stereo not given)	1.2 (inactive)	0.75	0.9
C/C=C/[C@@H]1CC[C@@H]2C[C@H](C)CC[C@H]2[C@]1(C)C(=O)[C@H]1OC(=O)[C@@H](CO)N(C)C1=O	1.09 (inactive)	1.06	1.15
CC(C)=C1CC[C@]2(C)[C@@H](O)CC[C@H]3[C@](C)(Cc4c[nH]c5ccccc45)[C@@H](C)CC[C@]132	0.86 (inactive)	1.09	0.94
NC(=O)NCCCC(N)C(=O)O (stereo not given)	1.05 (inactive)	1.03	1.08
O=c1cc(-c2ccccc2)oc2cc(O)ccc12	0.8 (inactive)	1.2	0.97
COc1c(N2CC[C@@H](CN)C2)c(F)cc2c(=O)c(C(=O)O)cn(Cc3ccc4ccccc4c3)c12	1.09 (inactive)	0.86	0.93
C=C1OC(=O)C23C1OC(CC(O)C2O)C3C (stereo not given)	0.9 (inactive)	1.26	1.14
CC(CC(=O)N1C(=O)OC[C@H]1c1ccccc1)N1C(=S)OC[C@@H]1c1ccccc1 (stereo not given in full)	0.97 (inactive)	1.02	0.99
C/C1=C\[C@H](C)C[C@H](C)[C@@H](C)OC(=O)[C@H](Cc2ccccc2)NC(=O)[C@@H](C)C(=O)C(C)C1O (stereo not given in full)	0.99 (inactive)	1.08	1.06
C[C@H]1C[C@H]2C(=O)O[C@H]([C@@H](C)CCCC[C@@H](C)O)C[C@@H](O)[C@H](C)C(=O)NC(Cc3ccccc3)C(=O)N2C1 (stereo not given in full)	0.93 (inactive)	1.14	1.05
C=C1[C@@H](C)C2[C@H](Cc3c[nH]c4ccccc34)NC(=O)[C@]23C(=O)/C=C/C(=O)[C@H](O)/C(C)=C/[C@@H](C)C/C=C/[C@H]3[C@@H]1O (stereo not given in full)	0.87 (inactive)	1.25	1.09
O=c1cc(-c2ccccc2)oc2cc(O[C@@H]3O[C@H](CO)[C@@H](O)[C@H](O)[C@H]3O)c(O)c(O)c12	0.89 (inactive)	1.13	1
C[C@H]1[C@H]2CCC3C4CC=C5C[C@@H](N(C)C)CC[C@]5(C)C4CC[C@@]32CN1C (stereo not given in full)	0.93 (inactive)	0.89	0.83
O=C1C=CC2=C3c4cc(O)c(O)cc4C[C@@]3(O)COC2=C1	1.29 (inactive)	1.07	1.38
COC(=O)c1c[nH]c2c(OC)c(F)c(F)cc2c1=O	1.14 (inactive)	1.06	1.21
COc1cc(OC)c2c(c1C)C(C)(O)COC2=O (stereo not given)	0.9 (inactive)	1.14	1.02
Nc1nc2ncc(CNc3ccc(C(=O)NC(CCC(=O)O)C(=O)O)cc3)nc2c(=O)[nH]1 (stereo not given)	1.18 (inactive)	1.04	1.23
CC(=O)O[C@H]1C[C@@]2(C)C(CCC3[C@@]4(C)C=CC(=O)[C@@H](C)C4[C@H](OC(C)=O)C(=O)[C@@]32C)/C1=C(/CCC=C(C)C)C(=O)O (stereo not given in full)	0.99 (inactive)	0.92	0.91
COC(=O)c1cc(OC)cc(OC(=O)c2c(O)cc3cc(C)oc(=O)c3c2O)c1O	0.92 (inactive)	0.94	0.86

SMILES	red/green cell ratio (normalised)	normalised cell number [1]	normalised cell number [2]
O=C1N=NC(=O)N1c1ccccc1	0.86 (inactive)	1.19	1.03
CC(=O)C1=C(O)C=C2Oc3c(C(N)=O)c(O)cc(O)c3[C@@]2(C)C1=O	1.13 (inactive)	0.92	1.04
C=C1OC(=O)c2c(OC)cc(OC)c(C)c2C1C (stereo not given)	1 (inactive)	0.98	0.98
C=C/C(C)=C\CC1[C@](C)(O)CC[C@H]2C(C)(C)CCC[C@]12C (stereo not given in full)	1.09 (inactive)	1.11	1.2
CC1CN(c2c(F)c(N)c3c(=O)c(C(=O)O)cn(C4CC4)c3c2F)C[C@H](C)N1 (stereo not given in full)	0.99 (inactive)	1.03	1.02
OCc1cc(Br)ccc1Cl	1.07 (inactive)	1.07	1.14
CO/N=C(/C(=O)NC1C(=O)N2C(C(=O)O)=C(C[N+]3(C)CCCC3)CSC12)c1csc(N)n1 (stereo not given)	1.01 (inactive)	1.21	1.22
C/C=C\C(=O)O[C@@H]1[C@H](O)[C@@H](O)CO[C@@H]1C	1.01 (inactive)	0.99	0.99
C[C@H]1[C@H](C)CC[C@]2(C(=O)O)CC[C@]3(C)C(=CCC4[C@@]5(C)C[C@@H](O)[C@H](O)[C@@](C)(CO)C5CC[C@]43C)[C@H]12 (stereo not given in full)	1.16 (inactive)	0.97	1.13
CC(C)CC1OC23SCC(c4ccccc4)N2C(=O)C1C(C)(C)S3 (stereo not given)	0.9 (inactive)	1.15	1.03
COC(=O)C[C@@H]1C2(C)C(=O)C3CC4(OC3(O)C1(C)C)C1=CC(=O)O[C@@H](c3ccoc3)[C@]1(C)CCC42 (stereo not given in full)	1.06 (inactive)	0.91	0.96
CC(=O)OCC[C@H](C)CCC=C(C)C	1.13 (inactive)	1	1.13
C[C@@H]1C[C@@H](O)[C@@H](O)CO1	1.05 (inactive)	0.91	0.96
COc1cc2c(cc1OC)Cc1cc(OC)c(OC)cc1Cc1cc(OC)c(OC)cc1C2	1.03 (inactive)	1.01	1.04
O=C(C/C=C/c1ccc(O)c(O)c1)O[C@H](Cc1ccc(O)c(O)c1)C(=O)O	1.06 (inactive)	1	1.06
COc1cc(/C=C/C(=O)O)cc(OC)c1	1.01 (inactive)	0.91	0.93
C=C1C2=C(C(=O)N1OC)[C@H](O)[C@](C)(O)[C@H](CCCCC)O2	1.13 (inactive)	1.01	1.15
C=C1C(=O)OC(C(=O)OC)C1CCCCCCCC(C)O (stereo not given)	1.07 (inactive)	1.11	1.18
CC(C)CCCC(C)C1CCC2C3CC(=O)[C@H]4C[C@@H](O)CC[C@]4(C)C3CC[C@]12C (stereo not given in full)	1.01 (inactive)	1.04	1.05
COC(=O)C[C@@H]1C2(C)C(=O)[C@@H](CC3=C4CC(=O)O[C@@H](c5ccoc5)[C@]4(C)CCC32)[C@H](OC(C)=O)C1(C)C (stereo not given in full)	1.06 (inactive)	0.96	1.02
